Source: PubChem BioAssay (NCI)
This is part of a sample that, as a whole, favours compounds with a hit. Of some 83,000 tested, about 20% had one in any assay.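 Method: cells in 96-well plates; compound added at one concentration; 48 h incubation; percent growth measured; values under 10 scored active.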 A number with no mark means an inactive call. Active and inactive are the calls of the source.

Legend:
Assay in all cases: NCI-60 one-dose screen, 48 h (100 = growth as untreated, 0 = no growth, -100 = all killed)
Conditions in all cases: 10 µM unless noted
HCT-15 colon = tested on: HCT-15 colon
HT29 colon = tested on: HT29 colon
SNB-75 CNS = tested on: SNB-75 CNS
SNB-19 CNS = tested on: SNB-19 CNS
U251 CNS = tested on: U251 CNS
PC-3 prostate = tested on: PC-3 prostate
SK-MEL-5 melanoma = tested on: SK-MEL-5 melanoma
UACC-62 melanoma = tested on: UACC-62 melanoma
LOX IMVI melanoma = tested on: LOX IMVI melanoma
SK-MEL-28 melanoma = tested on: SK-MEL-28 melanoma

Structure (SMILES) | growth (HCT-15 colon) | growth (HT29 colon) | growth (SNB-75 CNS) | growth (SNB-19 CNS) | growth (U251 CNS) | growth (PC-3 prostate) | growth (SK-MEL-5 melanoma) | growth (UACC-62 melanoma) | growth (LOX IMVI melanoma) | growth (SK-MEL-28 melanoma)
O=C(NC(=S)Nc1ccc(-c2nc3ccccc3[nH]2)cc1)c1ccc2ccccc2c1 | 29.2% | 21.8% | -62.4% (active) | 66.2% | 13.9% | 22.8% | 14.7% | 34.1% | -45.8% (active) | 40.5%
Clc1ccc(/C=C/c2nc(Nc3ccc(Cl)cc3)c3ccccc3n2)cc1 | 99% | 112% | 93.6% | 100% | 100% | 99.2% | 96.9% | 93.2% | 97.1% | 117%
Cc1cc(Cl)nc(N(CCCNc2ccnc3cc(Cl)ccc23)Cc2ccccn2)n1 | 35.2% | 10.2% | 64.1% | 66.5% | 43.9% | 54.2% | 34.1% | 55.9% |  | 68%
CC(C)CCC[C@@H](C)[C@H]1CCC2C3=CCn4c(=O)ccc(=O)n4C3CC[C@@]21C (some centres undefined) | -44.6% (active) | -63.7% (active) | -100% (active) | -96.8% (active) | -96.9% (active) | -85.5% (active) | -100% (active) | -97.5% (active) | -89.5% (active) | -93% (active)
CCN(CC)CCNc1ccc(C)c2sc3cc(C)ccc3c(=O)c12 | 21.2% | 1.25% (active) | 67.2% | 57.6% | 45.5% | 41% | 21.9% | -15.2% (active) | 28.4% | 74.5%
O=S(=O)(Cc1ccccc1)c1nc2ccccc2s1 | 33.3% | 25.6% | 90% | 97.1% | 92.1% | 79.5% | 67.4% | 71.1% | 10.8% | 93.8%
Cc1c(C(=O)O[C@H]2[C@@H]3[C@H](C)CC[C@H]3[C@]3(C)O[C@@]2(C2CCCCC2)C[C@H]3OC(=O)CO)ccc2ccccc12 | 14.2% | -4.24% (active) | 82.6% | 60.8% | 4.41% (active) | 9.25% (active) | 68.6% | 61.3% |  | 59.7%
C=C1c2c(C)nn(-c3ccc(S(N)(=O)=O)cc3)c2N(C)C23CC1C1(C)c4c(C)nn(-c5ccc(S(N)(=O)=O)cc5)c4N(C)C(C)(CC12)C3 (centres undefined) | 14.6% | 13.6% | 76% | 43% | 24.7% | 23.6% | 45.5% | 37.5% |  | 30.7%
CC(=O)Nc1cccc(C2=CC(c3ccc(C)cc3)n3ncnc3N2)c1 (centres undefined) | 99.3% | 109% | 94.2% | 91.1% | 97.3% | 84.1% | 91.3% | 85.6% | 93.8% | 107%
CCCc1nc2ccccn2c1Nc1ccc(C(=O)NO)cc1 | 89.8% | 92.7% | 82.2% | 85% | 95.9% | 83% | 101% | 82.7% |  | 95.7%
O=C(O)C1C[C@](O)(c2ccc(F)cc2)[C@@H](c2ccc(F)cc2)O1 (some centres undefined) | 131% | 120% | 114% | 97.5% | 110% | 85.9% | 129% | 108% | 111% | 129%
O=C1CSC(c2ccccc2Cl)N1c1nnc(Cn2cnnc2)o1 (centres undefined) | 27.6% | 22.2% | 50.2% | 64.5% | 32.7% | 71.2% | 23.7% | 38.6% | 62.5% | 58.7%
C=C(CNCCc1ccc(O)cc1)[C@@H]1CC[C@]2(COC3CCCCO3)CC[C@]3(C)[C@H](CC[C@@H]4[C@@]5(C)CCC(NCCO)C(C)(C)[C@@H]5CC[C@]43C)[C@@H]12 (some centres undefined) | -93.5% (active) | -90.3% (active) | -17.6% (active) | -93.9% (active) | -95% (active) | -92.6% (active) | -95.4% (active) | -85.9% (active) |  | -94.4% (active)
C=C1c2c(C)nn(-c3ccc(NC(C)=O)cc3)c2N(C)C23CC1C1(C)c4c(C)nn(-c5ccc(NC(C)=O)cc5)c4N(C)C(C)(CC12)C3 (centres undefined) | 11% | 31.1% | 99% | 43.6% | 33.3% | 22.7% | 19.1% | 37% |  | 46.9%
CCCCCCCCc1cc[n+](CC(=O)c2ccc(Br)cc2)cc1 | 47% | -88.9% (active) | 50.5% | 35.3% | -85.2% (active) | 10.2% | -93.5% (active) | -32.9% (active) | -84.8% (active) | 32.9%
COc1ccc(Oc2nc(Nc3ccc(N4CCCCC4)nc3)ncc2NC(=O)c2cc(OC)cc(OC)c2)cc1 | 17.8% | 13.8% | 34.1% | 41.5% | 35.1% | 35.6% | 28.7% | 18.8% |  | 53.9%
Cc1cnc(Nc2ccc(OCCN3CCCC3)cc2)nc1NCc1ccco1 | 74.6% | 50.7% | 33.3% | 94.4% | 65.8% | 72% | 81.7% | 86.9% |  | 103%
CCN(CC)N=Nc1nn(C(=O)Nc2ccc(Cc3ccccc3)cc2)c2ccc(Cl)cc12 | 43.6% | 61.8% | 88.8% | 67.2% | 93.4% | 69.6% | 56.6% | 8.7% (active) |  | 70.8%
O=C(NCc1cccnc1)c1cc(-c2csc3c(=O)cc(N4CCOCC4)oc23)cc2c1OCCO2 | 66.5% | 18% | -9.26% (active) | 47.5% | 51.8% | 38.6% | 39.6% | 12.2% |  | 49%
Cc1cc(N2CCCCC2)nc(N(CCNc2ccnc3cc(Cl)ccc23)Cc2ccccn2)n1 | 17.6% | 13.1% | 80.3% | 75% | 41.8% | 45.1% |  | 67.5% |  | 
Cn1ccnc1C(=O)/C=C/c1ccc(C(=O)Nc2ccc(S(F)(F)(F)(F)F)cc2)cc1 | 3.65% (active) | 12% | 12.2% | 9.4% (active) | -6.93% (active) | 17.4% |  | 53.5% | -79.5% (active) | 79.5%
Cn1cc(-c2ccc3ncc(-c4ccc(CC(=O)Nc5cc(C(C)(C)C)nn5C)cc4)cc3c2)cn1 | 7.79% [30 µM] (active) | 36.5% [30 µM] | 22% [30 µM] | 41.9% [30 µM] | 35% [30 µM] | 5.27% [30 µM] (active) |  | -33.9% [30 µM] (active) | -18.4% [30 µM] (active) | 14.5% [30 µM]
COc1ccc(/C(C)=N/NS(=O)(=O)c2ccc(C)cc2)cc1OC | 103% | 109% | 108% | 107% | 99.6% | 91.6% |  | 105% | 93.1% | 123%
O=C1Nc2ccccc2/C1=N/N=C/c1c[nH]c2ccccc12 | 72.2% | 80.8% | 45.5% | 88.1% | 73.6% | 81.5% |  | 38.4% | 68.4% | 96.3%
COc1ccc(-n2sc(=O)n(Cc3ccc(COC(=O)C(C)c4ccc(CC(C)C)cc4)cc3)c2=O)cc1 (centres undefined) | 36.3% | 22% | 46.7% | 80.5% | 75.3% | 61.7% |  | 55.2% | -75.9% (active) | 52.8%
COc1ccc(/C=C2\COc3ccc(O)c(O)c3C2=O)c(OC)c1 | 16.8% | 73.6% | 57.7% | 76% | 44.4% | 49.6% |  | 47.8% | 30.7% | 
Cn1cc(-c2ccc3nc(-c4ccc(CC(=O)Nc5cc(C(C)(C)C)no5)cc4)cnc3c2)cn1 | 11.5% [30 µM] | 58.4% [30 µM] | 26.5% [30 µM] | 53.6% [30 µM] | 37.3% [30 µM] | 40.2% [30 µM] |  | 9.8% [30 µM] (active) | 20.1% [30 µM] | 37.5% [30 µM]
